Experimental data: PubChem BioAssay (EPA / NIEHS)
Values joined by “and” are separate entries in the source; they are usually repeats but may differ in a detail not shown here. Equal entries are not always repeated. Inconclusive results are not listed. More than one record can exist for a structure, and the calls need not agree. Active and inactive are the calls of the source. The calls were made as follows: active = hit-call score of the fitted dose curve at least 0.9, where 1 is the maximum; inconclusive = response in the unintended direction; inactive = score below 0.9.

Molecular target: human Peroxisome Proliferator-activated Receptor alpha (PPARa), PPARA (gene 5465) (UniProt Q07869)
Sequence (Q07869 whole entry, looked up): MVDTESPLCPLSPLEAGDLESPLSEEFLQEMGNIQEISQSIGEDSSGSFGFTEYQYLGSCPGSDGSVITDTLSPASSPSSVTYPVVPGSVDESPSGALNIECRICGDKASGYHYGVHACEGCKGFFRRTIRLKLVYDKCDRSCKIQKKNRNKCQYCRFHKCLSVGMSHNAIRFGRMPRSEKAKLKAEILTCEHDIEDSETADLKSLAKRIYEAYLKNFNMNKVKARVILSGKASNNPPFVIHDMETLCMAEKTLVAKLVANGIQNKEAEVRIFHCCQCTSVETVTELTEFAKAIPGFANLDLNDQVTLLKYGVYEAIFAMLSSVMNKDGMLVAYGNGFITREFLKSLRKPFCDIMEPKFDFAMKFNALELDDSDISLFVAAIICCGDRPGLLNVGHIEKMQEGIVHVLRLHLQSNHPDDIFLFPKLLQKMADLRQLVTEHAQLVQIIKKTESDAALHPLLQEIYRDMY
Experiment: NVS_NR_hPPARa: NovaScreen (NVS) Nuclear Receptor Binding Assay for human Peroxisome Proliferator-activated Receptor alpha (PPARa) (AID 2283359);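 also: activity means loss of TR-FRET signal versus DMSO baseline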
Outline: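 Cell-free TR-FRET binding assay with extracted PPARα protein, read 1 h after dosing. Primary screen in duplicate at 25 uM, with actives retested in concentration series. Loss of signal versus DMSO.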

Structure (SMILES)	outcome
O=P(Oc1ccccc1)(Oc1ccccc1)Oc1ccccc1	inactive
CCOP(=S)(OCC)SCSCC	inactive
CC1(C)CN=C(NN=C(/C=C/c2ccc(C(F)(F)F)cc2)/C=C/c2ccc(C(F)(F)F)cc2)NC1	inactive
O=C(CBr)OCc1ccccc1	inactive

Molecular target: Glucocorticoid receptor (Homo sapiens) (UniProt P04150)
Sequence (P04150 whole entry, looked up): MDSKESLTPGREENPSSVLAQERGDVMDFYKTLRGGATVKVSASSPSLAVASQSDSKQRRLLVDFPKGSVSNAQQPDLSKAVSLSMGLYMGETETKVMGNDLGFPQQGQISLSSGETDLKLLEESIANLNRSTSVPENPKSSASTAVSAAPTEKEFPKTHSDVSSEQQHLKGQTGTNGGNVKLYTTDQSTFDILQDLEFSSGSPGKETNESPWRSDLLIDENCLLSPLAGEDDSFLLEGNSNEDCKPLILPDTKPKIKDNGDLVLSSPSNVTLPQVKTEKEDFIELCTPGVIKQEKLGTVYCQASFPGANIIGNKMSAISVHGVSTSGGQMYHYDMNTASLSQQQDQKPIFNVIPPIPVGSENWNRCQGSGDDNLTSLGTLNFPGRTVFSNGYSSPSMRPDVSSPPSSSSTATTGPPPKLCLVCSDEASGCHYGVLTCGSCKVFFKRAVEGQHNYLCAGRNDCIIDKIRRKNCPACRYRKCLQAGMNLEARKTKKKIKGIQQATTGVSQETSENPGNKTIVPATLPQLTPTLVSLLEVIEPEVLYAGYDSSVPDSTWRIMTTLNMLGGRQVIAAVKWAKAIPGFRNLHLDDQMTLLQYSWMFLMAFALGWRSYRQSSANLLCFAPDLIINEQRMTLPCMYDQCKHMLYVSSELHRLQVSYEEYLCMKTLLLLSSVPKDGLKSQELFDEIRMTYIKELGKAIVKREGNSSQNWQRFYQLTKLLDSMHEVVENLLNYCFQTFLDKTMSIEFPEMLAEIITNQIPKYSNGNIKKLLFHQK
Experiment: NVS_NR_hGR: NovaScreen (NVS) Nuclear Receptor Binding Assay for human Glucocorticoid Receptor (GR) (AID 2283363);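 as to AC50: activity is loss of specific radioligand binding signal relative to DMSO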
Outline: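 Cell-free radioligand displacement assay on extracted human GR, read 16 h after dosing by filter-based scintillation counting. Screened in duplicate at 25 uM, then concentration series for actives; loss of signal versus DMSO baseline.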

Structure (SMILES)	AC50	outcome
CCCCCCCc1ccc(O)cc1	33.3 µM (active)	inactive
CCC(C)(C)c1ccc(O)cc1		inactive
CCCCC(CC)COC(=O)c1c(Br)c(Br)c(Br)c(Br)c1C(=O)OCC(CC)CCCC (configuration not stated)	6.58 µM (active) and 6.59 µM (active)	

Molecular target: Nuclear receptor subfamily 1 group I member 2 (Homo sapiens) (UniProt O75469)
Sequence (O75469 whole entry, looked up): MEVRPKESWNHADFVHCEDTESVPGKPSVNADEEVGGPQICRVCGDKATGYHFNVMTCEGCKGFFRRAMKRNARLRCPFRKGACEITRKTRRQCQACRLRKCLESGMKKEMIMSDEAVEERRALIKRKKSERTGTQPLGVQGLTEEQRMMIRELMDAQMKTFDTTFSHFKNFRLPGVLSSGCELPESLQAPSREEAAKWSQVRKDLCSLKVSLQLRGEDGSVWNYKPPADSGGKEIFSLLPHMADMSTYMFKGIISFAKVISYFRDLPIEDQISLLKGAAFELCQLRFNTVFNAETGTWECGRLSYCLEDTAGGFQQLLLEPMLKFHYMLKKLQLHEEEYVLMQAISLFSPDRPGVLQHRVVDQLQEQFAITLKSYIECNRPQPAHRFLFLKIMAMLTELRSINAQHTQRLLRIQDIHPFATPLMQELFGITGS
Experiment: NVS_NR_hPXR: NovaScreen (NVS) Nuclear Receptor Binding Assay for human Pregnane X Receptor (PXR) (AID 2283365);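 also: a drop in FRET signal versus DMSO baseline means the compound binds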
Outline: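 Cell-free TR-FRET binding assay with extracted human PXR protein, read 2 h after dosing. Primary screen run in duplicate at 25 uM, actives followed in concentration series; loss of signal fitted against DMSO baseline.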

Structure (SMILES)	outcome	AC50
CCCCCCCc1ccc(O)cc1	inactive	
CC1(C)CN=C(NN=C(/C=C/c2ccc(C(F)(F)F)cc2)/C=C/c2ccc(C(F)(F)F)cc2)NC1		7.48 µM (active)
CCCCN(CC)C(=O)SCCC	inactive	
O=NN1CCCC1	inactive	

Molecular target: guinea pig Sigma Receptor, Non-selective Binding, SIGMAR1 (gene 100135589) (UniProt Q60492)
Sequence (Q60492 whole entry, looked up): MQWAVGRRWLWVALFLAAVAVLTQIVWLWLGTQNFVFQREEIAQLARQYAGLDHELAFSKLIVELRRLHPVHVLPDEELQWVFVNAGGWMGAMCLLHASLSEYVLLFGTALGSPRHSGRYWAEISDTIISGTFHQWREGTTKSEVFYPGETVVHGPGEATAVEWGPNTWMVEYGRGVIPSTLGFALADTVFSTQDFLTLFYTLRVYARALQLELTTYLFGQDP
Experiment: NVS_OR_gSIGMA_NonSelective: NovaScreen (NVS) Nuclear Receptor Binding Assay for guinea pig Sigma Receptor, Non-selective Binding (AID 2283367)
Outline: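 Radioligand displacement on guinea pig brain membranes, read by filter-based scintillation counting 1 h after dosing. Loss of signal versus DMSO; initial duplicate single-point screen at 25 uM, actives followed in concentration series.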

Structure (SMILES)	AC50	outcome
CCCCN(CCCC)SN(C)C(=O)Oc1cccc2c1OC(C)(C)C2	4.72 µM (active)	
c1ccc2c(c1)Nc1ccccc1S2		inactive
CCN(CC)c1ccccc1		inactive

Molecular target: Peroxisome proliferator-activated receptor gamma (Homo sapiens) (UniProt P37231)
Sequence (P37231 whole entry, looked up): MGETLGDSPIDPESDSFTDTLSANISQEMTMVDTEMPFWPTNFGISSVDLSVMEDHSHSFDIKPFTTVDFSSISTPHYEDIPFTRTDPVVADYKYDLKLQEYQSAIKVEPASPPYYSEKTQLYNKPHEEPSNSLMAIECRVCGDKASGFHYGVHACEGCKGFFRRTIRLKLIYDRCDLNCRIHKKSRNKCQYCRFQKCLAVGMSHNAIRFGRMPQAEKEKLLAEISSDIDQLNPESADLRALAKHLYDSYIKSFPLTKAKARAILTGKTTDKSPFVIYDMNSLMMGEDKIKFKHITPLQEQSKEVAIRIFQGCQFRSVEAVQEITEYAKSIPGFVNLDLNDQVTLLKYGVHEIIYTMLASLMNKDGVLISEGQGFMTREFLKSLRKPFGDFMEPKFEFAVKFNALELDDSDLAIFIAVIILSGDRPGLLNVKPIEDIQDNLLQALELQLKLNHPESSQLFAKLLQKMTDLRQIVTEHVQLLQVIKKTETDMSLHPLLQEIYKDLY
Experiment: NVS_NR_hPPARg: NovaScreen (NVS) Nuclear Receptor Binding Assay for human Peroxisome Proliferator-activated Receptor gamma (PPARg) (AID 2283370)
Outline: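 Cell-free fluorescence polarization binding to human PPARg protein, read 2 h after dosing. Primary screen in duplicate at 25 uM, actives followed in concentration series; loss of signal relative to DMSO scored.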

Structure (SMILES)	outcome	AC50
CCCCCCCc1ccc(O)cc1	inactive	
CCOC(=O)c1ccccc1N	inactive	
CCNc1nc(Cl)nc(NC(C)(C)C)n1		13.4 nM (active)
O=S(=O)(c1ccc(O)cc1)c1ccc(O)cc1	inactive	
O=P(Oc1ccccc1)(Oc1ccccc1)Oc1ccccc1		2.29 nM (active)
CCCCN(CCCC)SN(C)C(=O)Oc1cccc2c1OC(C)(C)C2	inactive	
CCOP(=S)(OCC)SCSCC	inactive	
CC1(C)CN=C(NN=C(/C=C/c2ccc(C(F)(F)F)cc2)/C=C/c2ccc(C(F)(F)F)cc2)NC1	inactive	
c1ccc2c(c1)Nc1ccccc1S2	inactive	
CCCCN(CC)C(=O)SCCC	inactive	
O=NN1CCCC1	inactive	
CC(C)(C)OOC(C)(C)C	inactive	
